# Measurements: PubChem BioAssay (NCATS)
# A number with no mark means an inactive call. Results filed as inconclusive are left out. Where a call stands in place of a potency, no number is given. Activity calls are given as the source filed them. The call rests on the fitted dose curve; in most records, active means well fitted curve in the direction sought with a large enough effect; inconclusive means small, poorly fitted or top-dose-only effect, or another doubt; inactive means no such curve, though single readings can be large; an effect the other way counts as inactive or inconclusive. Where a SMILES comes first, the peptide text is derived from it. The star is where a group is joined. Cbz = O=C(OCc1ccccc1)*; CH2F = FC*
# Legend:
# [1] = target: Glutathione peroxidase 1 (Homo sapiens) (UniProt P07203); experiment: Primary qHTS Assay for Inhibitors of Recombinant Selenoprotein Glutathione Peroxidase 1 (GPX1) (AID 1845191); details: recombinant GPX1, GR-coupled NADPH fluorescence, 15 min; series mostly up to 27.7 µM; further: nearly all actives have a fitted effect of over 65% in size
# Procedure, shortened: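 GR-coupled readout: NADPH consumption tracked by fluorescence, ex 340/em 450 nm, at t=0 and after 15 min at RT. Final mix 10 nM GPX1, 1 mM GSH, 0.5 mM CHP, 0.5 mM NADPH, 100 nM GR, 0.01% BSA, following 30 min enzyme–compound preincubation.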
# [2] = target: Phospholipid hydroperoxide glutathione peroxidase GPX4 (Homo sapiens) (UniProt P36969); experiment: Primary qHTS Assay for Inhibitors of Recombinant Selenoprotein Glutathione Peroxidase 4 (GPX4) (AID 1845192); details: recombinant GPX4, GR-coupled NADPH fluorescence, 15 min; series mostly up to 27.8 µM; further: nearly all actives have a fitted effect of over 65% in size
# Procedure, shortened: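 Steps: GPX4 plus compound, 30 min RT; add GR/GSH/NADPH master mix; start with cumene hydroperoxide; read 340/450 nm fluorescence at 0 and 15 min. Finals were 200 nM GPX4, 1 mM GSH, 0.5 mM CHP, 0.5 mM NADPH, 100 nM GR.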
# [3] = target: Luciferin 4-monooxygenase (Photinus pyralis) (UniProt P08659); experiment: Primary firefly luciferase (FLuc) qHTS assay for identification of artifact compounds. (AID 1845220); details: purified firefly luciferase, luminescence, 5 min; series mostly up to 54.1 µM; further: nearly all actives have a fitted effect of over 60% in size
# Procedure, shortened: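 D-luciferin and ATP (10 uM each, final) in Tris acetate buffer pH 7.6 were incubated with compounds for 15 min at room temperature. The reaction was started with 10 nM Photinus pyralis luciferase and luminescence read after 5 min. Percent inhibition was fitted to a 4-parameter Hill equation.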
# [4] = Primary fluorescence-based thiol-reactive (MSTI) qHTS assay for identification of artifact compounds. (AID 1845221); details: MSTI thiol-reactivity probe, 1 h; series mostly up to 53.8 µM; further: nearly all actives have a fitted effect of over 65% in size; further: potency means the concentration at half of the fitted maximal effect;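 on activity change, negative = thiol reactive: thiol-reactive compounds lower the probe fluorescence signal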
# Procedure, shortened: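 Compounds were incubated 1 h at room temperature in the dark with the MSTI probe (4 uM) in PBS pH 7.4, 2% DMSO. Signals were normalized between Acetyl-MSTI and MSTI.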
# [5] = tested on: Nanoluciferase (engineered Oplophorus gracilirostris luciferase); experiment: Primary Nanoluciferase (NLuc) qHTS assay for identification of artifact compounds. (AID 1845222); details: NLuc-conditioned medium, Nano-Glo luminescence, 5 min; series mostly up to 54.1 µM
# Procedure, shortened: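 Diluted conditioned medium from NLuc-expressing S16 cells treated with compounds for 15 min at room temperature, then Nano-Glo substrate added; luminescence read after 5 min. Percent inhibition versus no-enzyme and DMSO controls fitted to 4-parameter Hill equation.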
# Sequence of Glutathione peroxidase 1 (Homo sapiens) (P07203 whole entry, looked up): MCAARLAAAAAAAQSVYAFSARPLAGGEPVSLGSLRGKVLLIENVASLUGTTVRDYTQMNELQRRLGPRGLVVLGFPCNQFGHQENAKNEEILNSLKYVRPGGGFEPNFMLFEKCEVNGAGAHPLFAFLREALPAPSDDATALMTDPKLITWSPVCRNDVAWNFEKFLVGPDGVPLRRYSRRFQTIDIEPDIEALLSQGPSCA
# Sequence of Phospholipid hydroperoxide glutathione peroxidase GPX4 (Homo sapiens) (P36969 whole entry, looked up): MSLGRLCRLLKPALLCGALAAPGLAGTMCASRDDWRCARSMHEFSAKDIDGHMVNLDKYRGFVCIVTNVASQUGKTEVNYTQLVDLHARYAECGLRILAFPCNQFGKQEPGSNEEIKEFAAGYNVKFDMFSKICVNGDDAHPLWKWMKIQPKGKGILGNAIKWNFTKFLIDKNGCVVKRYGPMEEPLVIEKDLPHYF
SMILES,Potency [1],Potency [2],Potency [3],Potency [4],Potency [5],"activity change, negative = inhibition [3]","activity change, negative = thiol reactive [4]","activity, negative = inhibition [5]",outcome [3]
COc1c(C)c(OCC=C(C)C)cc2c1CNC2=O,inactive,inactive,inactive,inactive,inactive,,,,
COC(=O)CC[C@H](NC(=O)[C@H](CC(C)C)NC(=O)OCc1ccccc1)C(=O)N[C@@H](Cc1cnc[nH]1)C(=O)N[C@@H](CC(=O)OC)C(=O)CF (Cbz-LE(OMe)HD(OMe)-CH2F),inactive,inactive,,,,1.89% [at 11.6 µM],12.6% [at 11.5 µM],2.59% [at 11.6 µM],
CC1(C)CC[C@]2(C(=O)O)CC[C@]3(C)C(=CCC4[C@@]5(C)C[C@@H](O)[C@H](O)[C@@](C)(CO)C5CC[C@]43C)C2C1 (stereo not given in full),inactive,inactive,inactive,inactive,inactive,,,,
CC(C)=CCC[C@](C)(O[C@@H]1O[C@H](CO[C@@H]2O[C@@H](CO)[C@H](O)[C@H]2O)[C@@H](O)[C@H](O)[C@H]1O)[C@H]1CC[C@]2(C)[C@@H]1[C@H](O)C[C@@H]1[C@@]3(C)CC[C@H](O[C@@H]4O[C@H](CO)[C@@H](O)[C@H](O)[C@H]4O[C@@H]4O[C@H](CO)[C@@H](O)[C@H](O)[C@H]4O)C(C)(C)[C@@H]3CC[C@]12C,inactive,inactive,inactive,inactive,inactive,,,,
CC(=O)O[C@H]1C[C@@]2(C)[C@@H](CC[C@H]3[C@@]4(C)C=CC(=O)[C@@H](C)[C@@H]4[C@H](OC(C)=O)C(=O)[C@@]32C)/C1=C(\CCC=C(C)C)C(=O)O,inactive,inactive,inactive,inactive,inactive,,,,
CC(=O)OC1CC2C(C)(C)C(=O)C=CC2(C)C2CC(=O)C3=C(CCC3C3=CC(O)OC3=O)C12C (stereo not given),inactive,inactive,inactive,inactive,inactive,,,,
C[C@H]1[C@H](C)CC[C@]2(C(=O)O)CC[C@]3(C)C(=CCC4[C@@]5(C)C[C@@H](O)[C@H](O)C(C)(C)C5CC[C@]43C)[C@H]12 (stereo not given in full),inactive,inactive,inactive,inactive,inactive,,,,
CC1(C)CC[C@]2(C(=O)OC3OC(CO)C(O)C(O)C3O)CC[C@]3(C)C(=CCC4[C@@]5(C)C[C@@H](O)[C@H](OC6OC(C(=O)O)C(O)C(O)C6O)C(C)(C)C5CC[C@]43C)[C@@H]2C1 (stereo not given in full),inactive,inactive,,,,-3.02% [at 11.6 µM],309% [at 11.5 µM],1.92% [at 11.6 µM],
CC(=O)NC1C(OC2CCC3(C)C(CCC4(C)C3CC=C3C5CC(C)(C)CCC5(C(=O)O)C(O)CC34C)C2(C)C)OC(CO)C(O)C1O (stereo not given),inactive,inactive,inactive,inactive,inactive,,,,
CC1(C)CC[C@]2(C(=O)O[C@@H]3O[C@H](CO[C@@H]4O[C@H](CO[C@@H]5O[C@H](CO)[C@H](O)[C@H](O)[C@H]5O)[C@@H](O)[C@H](O)[C@H]4O)[C@@H](O)[C@H](O[C@@H]4O[C@H](CO)[C@@H](O)[C@H](O)[C@H]4O)[C@H]3O)[C@H](O)C[C@]3(C)C(=CCC4[C@@]5(C)CC[C@H](O[C@@H]6OC[C@@H](O)[C@H](O)[C@H]6O)[C@@](C)(C(=O)O)C5CC[C@]43C)[C@@H]2C1 (stereo not given in full),inactive,inactive,,,,,27.9% [at 11.5 µM],-3.7% [at 11.6 µM],inactive [at 11.6 µM]
C[C@@H]1O[C@@H](O[C@H]2[C@H](O[C@H]3[C@H](O[C@H]4CC[C@@]5(C)C(CC[C@]6(C)C5CC=C5[C@@H]7CC(C)(C)C[C@@H](O)[C@]7(C)CC[C@]56C)[C@@]4(C)CO)O[C@H](C(=O)O)[C@@H](O)[C@@H]3O)O[C@H](C(=O)O)[C@H](O)[C@@H]2O)[C@H](O)[C@H](O)[C@H]1O (stereo not given in full),inactive,inactive,,,,0.9% [at 11.6 µM],68.8% [at 11.5 µM],0% [at 11.6 µM],
COC(=O)C1=CO[C@@H](O[C@@H]2O[C@H](CO)[C@@H](O)[C@H](O)[C@H]2O)[C@@H]2C(C)CC(=O)[C@]12O (stereo not given in full),inactive,inactive,inactive,inactive,inactive,,,,
CNc1nc(Cc2ccccc2)nc2c1CCNC[C@@H]2C,inactive,inactive,inactive,inactive,inactive,,,,
C=C(C)[C@@H]1CC[C@]2(C(=O)O)CC[C@]3(C)C(CCC4[C@]5(C)C(CC[C@]43C)C(C)(C)[C@@H](O)[C@@H]5C(=O)O)C12 (stereo not given in full),inactive,inactive,inactive,inactive,inactive,,,,
COC(=O)C1=COC(O[C@@H]2O[C@H](CO)[C@@H](O)[C@H](O)[C@H]2O)[C@@H]2[C@@](C)(O)[C@@H](OC(=O)/C=C/c3ccccc3)C[C@]12O (stereo not given in full),inactive,inactive,inactive,13 µM (active),inactive,,,,
CC1(C)CC[C@]2(C(=O)O[C@@H]3O[C@H](CO)[C@@H](O)[C@H](O)[C@H]3O)CC[C@]3(C)C(=CCC4[C@@]5(C)C[C@H](O)[C@H](O[C@@H]6O[C@H](C(=O)O)[C@@H](O)[C@H](O)[C@H]6O)[C@@](C)(CO)C5CC[C@]43C)C2C1 (stereo not given in full),inactive,inactive,,,,,8.46% [at 11.5 µM],1.06% [at 11.6 µM],inactive [at 11.6 µM]
O=C(OCC(O)CO[C@@H]1O[C@H](C(=O)O)[C@@H](O)[C@H](O)[C@H]1O)c1ccccc1 (stereo not given in full),inactive,inactive,inactive,6.56 µM (active),inactive,,,,
